Our source for the inhibition values is PubChem BioAssay AID1376 (SRMLSC, 2008).

Hit rate of the full screen: of about 220,000 compounds, about 530 (0.24%) were called active. The sample holds actives, similar compounds and a random draw of the others, so the mix is not that of the screen. Cut-off read from the data, not from the text of the source: active = inhibition above about 13%; inconclusive = no clear call, values can overlap the other calls; inactive = below that. Results with a measured potency or affinity are listed apart.

As usually defined, the inhibition is the relative decrease from the control value, in per cent.

Chain of Bifunctional protein GlmU (Mycobacterium tuberculosis (strain ATCC 25618 / H37Rv)) (P9WMN3 whole entry, looked up): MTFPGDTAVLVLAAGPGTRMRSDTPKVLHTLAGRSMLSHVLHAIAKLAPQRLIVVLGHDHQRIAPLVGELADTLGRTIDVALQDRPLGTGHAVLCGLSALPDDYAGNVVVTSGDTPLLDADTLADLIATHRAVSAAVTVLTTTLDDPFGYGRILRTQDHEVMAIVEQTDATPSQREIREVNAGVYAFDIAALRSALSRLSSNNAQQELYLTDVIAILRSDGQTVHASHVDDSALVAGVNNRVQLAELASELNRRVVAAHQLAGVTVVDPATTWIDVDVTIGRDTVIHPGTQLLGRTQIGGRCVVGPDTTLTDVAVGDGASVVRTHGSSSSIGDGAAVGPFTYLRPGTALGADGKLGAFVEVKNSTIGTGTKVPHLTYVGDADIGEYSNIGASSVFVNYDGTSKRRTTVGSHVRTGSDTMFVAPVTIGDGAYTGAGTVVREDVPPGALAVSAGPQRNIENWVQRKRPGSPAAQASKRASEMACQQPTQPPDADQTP

This experiment concerns the target Bifunctional protein GlmU (Mycobacterium tuberculosis (strain ATCC 25618 / H37Rv)) (UniProt P9WMN3). The experiment is described as follows: inhibition of mycobacterial GlmU enzyme – biochemical, glucosamine-1-phosphate acetyltransferase (AID 1376).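 Note: 0% = complete reaction with vehicle and 100% = reaction without substrate.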 The note with it: M. tuberculosis GlmU acetyltransferase enzyme assay; active compounds read high;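 tested at 30 µM in the primary screen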.
As for `N#C/C(=C\c1ccc([N+](=O)[O-])o1)c1nc2ccccc2[nH]1`, the inhibition was -6.95% (inactive). In the case of `NC(=O)c1ccccc1NC(=O)Nc1cccc2ccccc12`, the inhibition was -1.2% (inactive). The figure for `COc1ccc(NC(=O)C(c2ccccc2)c2ccccc2)cn1` is -4.39% (inactive); for `COc1cc(C(Nc2ccc(S(=O)(=O)NCC3CCCO3)cc2)C(=O)NC(C)(C)C)cc(OC)c1OC` (centres undefined) it is 13.6% (active); for `Cc1cccc2cc3c(NC(=O)CC(C)C)nn(C)c3nc12` it is 0.35% (inactive). Then `CCn1c(=O)c2c(nc3n2CCN3c2ccccc2)n(C)c1=O`, with -6.14% (inactive); and `COc1ccc(/C=C2/C(=N)N3C(=NC2=O)Sc2cc(S(C)(=O)=O)ccc23)cc1OC`, with 3.31% (inactive); and `COc1ccc(C(=O)NC(=S)Nc2ccc(N3CCCC3)cc2)cc1`, with -3.46% (inactive). Then `COc1ccccc1NC=C1C(=O)OC2(CCCCC2)OC1=O`, with 13.1% (active); and `CC(C)C/C=C1\CCc2c([nH]c3ccccc23)C1=O`, with -1.01% (inactive). Regarding `COCCNC(=O)[C@H]1C[C@@H]1[C@H](NP(=O)(c1ccccc1)c1ccccc1)c1ccccc1`, the inhibition was 0.38% (inactive). Then `CC(C)CCNC(=O)CCCOc1cc(=O)n(C)c2ccccc12`, with 4.37% (inactive); and `O=C(CC1Sc2ccccc2NC1=O)Nc1cccc(C(=O)O)c1` (centres undefined), with -2.21% (inactive); and `CCOC(=O)C1=C(N)N(c2ccccc2)C(=O)C1`, with 1.91% (inactive).

With `Cc1nn(Cc2ccc([N+](=O)[O-])cc2)c(=O)n1N(C)c1ncc(C(F)(F)F)cc1Cl`, the inhibition was 13.8% (active). The figure for `CCOC(=O)c1ccc(NC(=S)N2CCC(C(N)=O)CC2)cc1` is 6.36% (inactive). Then `O=C(CN1C(=O)CCC1=O)NNc1ccc2ccccc2c1`, with -8.95% (inactive). Then `CC(=O)Nc1ccc2ccccc2c1`, with 1.2% (inactive); and `CC(=O)NC1(C(F)(F)F)C(=O)Nc2c1c(=O)[nH]c(=O)n2CCc1ccccc1` (centres undefined), with 1.88% (inactive); and `Cc1ccccc1OCC(O)Cn1c(Br)nc2c1c(=O)[nH]c(=O)n2C` (centres undefined), with 1.77% (inactive). Regarding `O=C1c2ccccc2C(=O)N1OCc1ccc(Cl)cc1`, the inhibition was -2.04% (inactive). Regarding `CCCNC(=O)Cn1sc2nc(C)cc(C)c2c1=O`, the inhibition was 9.09% (inactive). The figure for `CN1CCN(C(=S)Nc2ccccc2Cl)CC1` is 7.2% (inactive); for `CC(C)S(=O)(=O)C1=NSC2=NC(=O)/C(=C\c3ccc(-c4ccccc4)o3)C(=N)N21` it is 4.83% (inactive); for `COc1ccc(N=c2ssnc2Cl)cc1` it is 5.49% (inactive). Regarding `COC(=O)CCN(C(=O)c1ccc([N+](=O)[O-])cc1)c1ccccn1`, the inhibition was 13.6% (active). Regarding `Cn1c(=O)c2c(SCC(=O)NCCc3ccccc3)nc(C3CC3)nc2n(C)c1=O`, the inhibition was 1.2% (inactive).

Consider `Cc1ccc(-c2ccccc2)n1-c1cccc(C(=O)O)c1`, for which the inhibition is 5.34% (inactive). Then `Nc1nonc1C(=O)N/N=C/c1ccc(-c2ccc(Cl)c(C(=O)O)c2)o1`, with 5.31% (inactive).

Regarding `Cc1cccc(NC(=O)CN2C(=O)S/C(=C\c3ccc(-c4cccc(C(=O)O)c4C)o3)C2=O)c1`, the inhibition was 5.54% (inactive). Then `O=C/C(=C\Nc1ccccn1)c1nc2ccccc2o1`, with 13.3% (active). Turning to `COc1ccc(-n2c(C)cc(/C=C/c3nc(O)c([N+](=O)[O-])c(=O)[nH]3)c2C)cc1`, the inhibition was 10% (inactive). The figure for `O=C(O)c1ccc(N=Cc2c(O)n(Cc3ccc(F)cc3)c(=O)[nH]c2=O)cc1` is -1% (inactive). The figure for `c1ccc(CSc2nnc(-c3ccco3)n2Cc2ccco2)cc1` is 13% (active); for `N#C/C(=C/c1cccn1-c1cccc(C(=O)O)c1)c1ccc(F)cc1` it is 2.91% (inactive).

For the compound `O=C(O)Cn1cc(/C=N/NC(=O)c2cc3cc(Br)ccc3o2)c2ccccc21`, the inhibition is -0.33% (inactive). The figure for `CN1CCN(C(=S)NC(=O)c2ccc(C(C)(C)C)cc2)CC1` is 0.68% (inactive); for `O=C(O)c1cccc2c1NC(C(=O)O)C1CC(Sc3ccccc3[N+](=O)[O-])C(Cl)C21` (centres undefined) it is 30.8% (active). The figure for `Cc1ccc(NC(=O)CN2C(=O)S/C(=C\c3cccn3-c3cccc(C(=O)O)c3)C2=O)cc1C` is 6.74% (inactive); for `CCOC(=O)C1=C(c2ccccc2)NC(SCC(=O)NC2CCCCC2)=C(C#N)C1c1ccco1` (centres undefined) it is 2.37% (inactive). Then `O=Cc1ccc(-c2cccc(C(=O)O)c2)o1`, with 3.12% (inactive); and `Cc1ccc(/C(O)=C2\C(=O)C(=O)N(CC(C)O)C2c2ccccn2)cc1` (centres undefined), with -0.84% (inactive).

Turning to `O=C(Nc1ccc(Cl)cc1)Nc1ccccc1C(=O)O`, the inhibition is -1.73% (inactive). Then `CC1=C(C#N)C(=O)N(C2CCS(=O)(=O)C2)C(=O)/C1=C\c1ccco1` (centres undefined), with 25.3% (active); and `O=c1/c(=C\c2ccc(O)cc2)sc2nc(-c3ccccc3)c(-c3ccccc3)n12`, with -5.24% (inactive). The figure for `O=C(/C(=N/N=C/c1ccc(O)c(O)c1O)c1ccccc1)c1ccccc1` is 7.49% (inactive). Then `Cc1cc(C(=O)O)ccc1-c1ccc(/C=C2\NC(=O)N(Cc3ccccc3Cl)C2=O)o1`, with 5.89% (inactive); and `COC(=O)c1ccccc1NC(=O)CSc1nnc(-c2cccnc2)n1C`, with 3.07% (inactive). In the case of `COc1ccc(NC(=O)CCS(=O)(=O)c2ccc3c(c2)CCCN3C(C)=O)cc1`, the inhibition is 0.16% (inactive). The figure for `COC(=O)CN(c1nc(C)c(Cl)c(OC)n1)S(=O)(=O)c1ccc(C)cc1` is 25.4% (active); for `COc1cc(NC(=O)c2cccc(COCC(F)(F)C(F)F)c2)cc(OC)c1OC` it is -1.01% (inactive); for `CCCNC(=O)c1nnsc1Sc1ccc(Cl)cc1` it is 1.02% (inactive). Consider `N/C(=N\S(=O)(=O)c1cc(C(F)(F)F)cc(C(F)(F)F)c1)c1cccs1`, for which the inhibition is 13.9% (active). Then `OCCN1CCN(c2ncnc3sc(-c4ccccc4)cc23)CC1`, with 0.73% (inactive); and `CCc1ccc(N2CCN(C(=O)N3CCOCC3)CC2)cc1`, with -4.7% (inactive).

With `Cc1ccc(-n2c(C)nc3c(cnn3-c3ccc(F)cc3)c2=O)cc1C`, the inhibition was -3.89% (inactive). The figure for `C=C(Cl)COc1ccc2c(C)cc(=O)oc2c1` is -5.17% (inactive); for `Cc1ccc([N+](=O)[O-])cc1N(CC(=O)NCC1CCCO1)S(C)(=O)=O` (centres undefined) it is 1.08% (inactive); for `COc1ccc(OC)c(NC=C2C(=O)OC3(CCCCC3)OC2=O)c1` it is 2.73% (inactive). As for `Cc1ccc(C2=CSC3=NS(=O)(=O)CCN23)cc1C`, the inhibition is -2.13% (inactive). Then `CSc1ccc(/C=N/Nc2cccc(C(=O)O)c2)cc1`, with 35.4% (active). The figure for `O=CC(Cl)P(=O)(N1CCOCC1)N1CCOCC1` (centres undefined) is 5.15% (inactive); for `c1ccc(CSc2ccc(-c3cccnc3)nn2)cc1` it is -0.08% (inactive); for `Cc1ccc(Sc2cc(C(F)(F)F)nc(N(C)C)n2)cc1` it is -0.68% (inactive). With `COc1ccc(Br)cc1S(=O)(=O)N1CCCC1`, the inhibition was 14.1% (active). On to `CNC(=O)c1ncoc1-c1ccc(Cl)cc1`, for which the inhibition is -1.29% (inactive). Then `Cc1cc(C)c(NC(=O)COC(=O)c2cccc3c2C(=O)c2ccccc2C3=O)c(C)c1`, with 3.23% (inactive); and `CCOC(=O)C1C(=O)NC(SCC(=O)OC)=C(C#N)C1c1ccccc1OCC` (centres undefined), with -2.95% (inactive); and `Nc1nc2ccccc2cc1S(=O)(=O)c1ccccc1`, with -5.35% (inactive). Then `Cc1cc(C)c2c(=O)n(CC(=O)Nc3ccc(Br)c(C)c3)sc2n1`, with -1.95% (inactive); and `Cc1cc(C)c2nc(SCCc3ccccc3)nc(C)c2c1`, with 6.08% (inactive). In the case of `CCCCCCn1c(CN2CCN(CCO)CC2)nc2c1c(=O)n(C)c(=O)n2C`, the inhibition was 2% (inactive). Regarding `COc1cc(OC)c(-c2c3cc(O)c(=O)cc-3oc3cc(O)c(O)cc23)cc1OC`, the inhibition is 8.01% (inactive).

Consider `O=C(O)CC(C(=O)O)N1C(=O)/C(=C/C=C/c2ccco2)SC1=S` (centres undefined), for which the inhibition was 17.9% (active). Then `N#C/C(=C\c1ccc(Sc2ccccc2)o1)c1nc2ccccc2[nH]1`, with -4.05% (inactive). In the case of `COc1ccc(/C=C/C(=O)Nc2cc(C(F)(F)F)ccc2Cl)cc1OC`, the inhibition was -4.68% (inactive). The figure for `Cc1sc2nc(SCC(=O)NCCO)n(C)c(=O)c2c1C` is 3.09% (inactive). The figure for `CCc1ccc(NC(=O)CSCCN2C(=O)c3ccccc3C2=O)cc1` is -2.41% (inactive); for `CCN(CC)c1ccc(C=C2C(=O)OC3(CCCC3)OC2=O)cc1` it is -0.14% (inactive). Then `O=C(O)C1Nc2c(C(=O)N3CCOCC3)cccc2C2C=CCC12` (centres undefined), with 1.95% (inactive); and `O=C(CN(CC1CCCO1)C(=O)CNS(=O)(=O)c1ccc(Cl)cc1)NCC1CCCO1` (centres undefined), with -2.4% (inactive); and `O=c1cc2oc3cc(O)c(O)cc3c(-c3ccccc3O)c-2cc1O`, with 15.4% (active). Take `CC(/C=C/c1ccccc1)=N\NC(=O)c1ccncc1`: the inhibition is 2.68% (inactive). Regarding `Cc1cc(C)c2c(=O)n(CC(=O)Nc3cccc(F)c3)sc2n1`, the inhibition is 9.3% (inactive). The figure for `CC(C)c1cc(NCC2CCCO2)n2c(nc3ccccc32)c1C#N` (centres undefined) is 5.33% (inactive). The figure for `COc1ccc(/C=C/C(=O)C2CC2)cc1COc1cccc(C)c1C` is 1.77% (inactive); for `CCCCCNC(=O)c1cc(S(=O)(=O)N2CCCC2)ccc1F` it is 0.96% (inactive). For `CCOC(=O)C1CCN(c2cc(C)nc3cc(-c4cccc(F)c4)nn23)CC1`, the inhibition is 0.46% (inactive). The figure for `COc1ccccc1OCc1ccc(C(=O)NCC2CCCO2)o1` (centres undefined) is 1.7% (inactive); for `COc1ccccc1CCNC1CCC(C)CC1` (centres undefined) it is 1.25% (inactive). The figure for `CCC1NC(=S)N(C2CCCCC2)C1=O` (centres undefined) is -5.8% (inactive). The figure for `CS(=O)(=O)N(CC(=O)Nc1cccc(F)c1)c1cccc([N+](=O)[O-])c1` is 2.56% (inactive); for `CC(=O)N=c1sc2ccccc2n1C` it is -1.3% (inactive).

With `CC(NC(=O)c1ccco1)C(=O)OCc1cccc(Cl)c1` (centres undefined), the inhibition was 2.75% (inactive). Then `O=C(c1ccc(C(F)(F)F)cc1)c1c[nH]c(C(=O)NCCCn2ccnc2)c1`, with -1.27% (inactive); and `CC1CN(c2ccc([N+](=O)[O-])c(NCCOc3ccccc3)c2)CCN1` (centres undefined), with 1.45% (inactive); and `COc1cc(CNCCN(C)C)c(Br)cc1OCC(=O)NCc1ccccc1`, with -1.96% (inactive). Then `Cc1c(Br)c(=O)oc2c(Br)c(O)ccc12`, with 4.5% (inactive). Then `Cc1ccc(SC(C)c2nc(-c3ccccc3)no2)cc1` (centres undefined), with 14.3% (active).
